# Laboratory results reported in PubChem BioAssay AID618 (Sanford-Burnham Center for Chemical Genomics, 2007).
# The whole screen tested about 87,000 compounds, of which about 540 (0.62%) were called active. This is one part of a sample in which actives are shown more often than they occur. No rule for the calls is given here. Measured potencies and affinities stand elsewhere.
# Experiment: MT1-MMP gene expression reporter suppression – cell-based, luciferase reporter, luminescence (AID 618);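 also: actives suppress MT1-MMP promoter-driven transcription so potencies describe inhibitors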
# Settings: MT1-MMP promoter luciferase reporter cells
row,SMILES,outcome
1,Brc1ccc(-c2nc(-c3ccccc3)no2)o1,inactive
2,COc1cccc(C(=O)Nc2ccc(NC(=O)C(C)(C)C)cn2)c1,active
3,CCOC(=O)c1ccc(S(=O)(=O)N2CCN(CC3CC=CCC3)CC2)cc1 (centres undefined),inactive
4,CCN(CC)S(=O)(=O)c1ccc2nc(NC(=O)c3cccs3)sc2c1,inactive
5,COc1ccc(-c2ccc(-c3noc(-c4ccc(OC)c(OC)c4)n3)c(OC)n2)cc1,inactive
6,Cc1nc2nc(-c3cccs3)cn2nc1C,inactive
7,CC1CCCCC1NC(=O)C1CCN(S(=O)(=O)N2CCC3(CC2)OCCO3)CC1 (centres undefined),inactive
8,COc1ccc(C(=O)Nc2ccccc2C(=O)NCCN2CCOCC2)cc1,inactive
9,CC(=O)c1ccc(OCC(O)CN2CCC(C)CC2)cc1 (centres undefined),inactive
10,O=C(Nc1ccc2c(c1)OCO2)C(c1ccccc1)N1CCN(C(=O)c2ccco2)CC1 (centres undefined),inactive
11,CCOc1ccc(-c2nnc3n2N=C(c2ccc(OC)cc2)CS3)cc1,inactive
12,Cc1cc(NC(=O)c2ccc3c(c2)OCO3)no1,inactive
13,Cc1onc(-c2ccccc2)c1C(=O)Nc1cc(C(F)(F)F)ccc1N1CCOCC1,active
14,O=S(=O)(Nc1ccc(-c2nc3cccnc3s2)cc1)c1cccs1,inactive
15,CN=c1scc(C)n1/N=C/c1ccc(O)cc1,inactive
16,COC(=O)C(Cc1cnc(Cl)s1)(C(=O)OC)c1ccc([N+](=O)[O-])cc1,inactive
17,CCOC(=O)c1sc2nc(C)cc(C)c2c1N,inactive
18,O=C(c1ccco1)N1c2ccccc2Sc2ccccc21,inactive
19,CCCOc1ccc(-c2nnc(-c3ccncc3)o2)cc1,inactive
20,O=C(c1cc(-c2cccc(O)c2)on1)N1CCOCC1,inactive
21,Cc1c(NC(=O)c2ccc(=O)oc2)c(=O)n(-c2ccccc2)n1C,inactive
22,CCC(C)(C)n1nnnc1CN1CCC(c2nc3ccc(C)cc3[nH]2)CC1,inactive
23,CN1CCC(NC(=O)c2cccs2)CC1,inactive
24,COc1cccc(-c2nc3ccc(O)cc3c(=O)o2)c1,inactive

row,SMILES,outcome
1,CCN1CCN(/C=N/c2nc(C)cs2)CC1,inactive
2,CN(C)c1ccc(N/C=C/C(=O)c2ccc(F)cc2)cc1,active
3,Cc1nnc2ccc(N3CCN(C(=O)c4ccccc4)CC3)nn12,inactive
4,C=CCNc1nc(-c2ccccc2)nc(-n2ccnc2)n1,inactive
5,CCc1ccc2oc(-c3cc(N=Cc4cccc(OC)c4O)ccc3O)nc2c1,active
6,CCOC(=O)c1sc2nc3c(cc2c1N)COC(C)(C)C3,inactive
7,CCOC(CNC(=O)c1cccn2c(=O)c3cc(Cl)ccc3nc12)OCC,inactive
8,COc1ccccc1C(=O)N1CCN(c2cccc(C(F)(F)F)c2)CC1,active
9,C=CCn1c(C)cc(C(=O)CSc2nc3ccccc3c(=O)[nH]2)c1C,inactive
10,C=CCn1c(SCc2cc(=O)n3ccsc3n2)nc2scc(C3CC3)c2c1=O,inactive
11,c1ccc(-c2nc(-c3ccncc3)no2)cc1,inactive
12,Nc1nc(-c2ccc(Cl)cc2)cn1N,inactive
13,Cc1cc(Cl)cc(C)c1OCCCCN1CCOCC1,inactive
14,C=CCn1c(SCC(=O)c2ccccc2)nnc1-c1cc2ccccc2o1,inactive
15,O=C(CSc1nnc(COc2ccc(Cl)cc2)o1)N1c2ccccc2CCc2ccccc21,active
16,COc1cc(C(=O)N2CCN(c3cccc(C)c3C)CC2)cc(OC)c1OC,active
17,COC(=O)c1ccc(Oc2nc(C)cc(Oc3ccccc3)n2)cc1,inactive
18,O=C(c1cccnc1)N1CCCc2ccccc21,inactive
19,CCOC(=O)c1cnc(C(C)(C)C)[nH]c1=O,inactive
20,O=C1/C(=C\c2ccc3ccccc3c2)CCCc2ccccc21,inactive
21,CC(=O)Nc1ccc(SCC(=O)c2cc(C)n(C)c2C)cc1,inactive
22,O=C(CC(=O)c1cc(Cl)ccc1O)c1ccccc1,inactive
23,Oc1ccc(F)cc1-c1cc(-c2ccc3c(c2)OCCO3)n[nH]1,inactive
24,COc1cc(C(=O)N/N=C\c2ccccc2)c([N+](=O)[O-])c(OC)c1OC,inactive

row,SMILES,outcome
1,O=C(COc1ccc(Br)cc1CO)Nc1ccccc1F,inactive
2,Cc1ccc(-c2c(C(=O)N3CCOCC3)oc(=O)c3ccccc23)cc1,inactive
3,CCOC(=O)c1[nH]c(C)c(C(=O)NCCCOC(C)C)c1C,inactive
4,Cc1ccc(NC(=O)c2cccs2)cc1,inactive
5,Fc1ccc(-c2nc3n(n2)Cc2ccccc2-3)cc1,active
6,Cc1ncsc1C(=O)Nc1nc2c(s1)CC(C)CC2 (centres undefined),inactive
7,Cc1ccc(NC(=O)c2ccccc2)s1,active
8,Cc1nc2c(ccc3nc(NC(=O)c4ccc5c(c4)OCCO5)sc32)s1,active
9,Cc1[nH]nc2c1C(C(C)C)C(C#N)=C(N)O2 (centres undefined),inactive
10,O=C(Cc1n[nH]c(=O)c2ccccc12)OCC(=O)c1ccc2c(c1)OCCO2,active
11,O=C(NCC1CCCCC1)C1CCN(C(=O)NC2CCCCC2)CC1,inactive
12,c1ccc2oc(-c3ccc4nc[nH]c4c3)nc2c1,inactive
13,CN1CCN(CCCN2c3ccccc3Sc3ccc(Cl)cc32)CC1,inactive
14,O=C(Cn1ncc2c(=O)oc3ccccc3c21)NCCN1CCN(c2ccccc2F)CC1,inactive
15,C/C=C/COC(=O)c1[nH]c2c(c1C)C(=O)CC(c1ccc(N(C)C)cc1)C2 (centres undefined),inactive
16,CCN(CC)CCCNC(=O)c1cc(-c2ccc(Cl)cc2)on1,inactive
17,CCOc1cc(C(=O)N2CCc3cc(OC)c(OC)cc3C2)ccc1OC(F)F,active
18,COc1cc(C(=O)N2CCN(c3cc(Cl)ccc3Cl)CC2)cc(OC)c1OC,active
19,Cc1cc(C(=O)COC(=O)c2n[nH]c3ccccc23)c(C)n1CC1CCCO1 (centres undefined),inactive
20,CCc1ccc2oc(-c3cccc(NC(=O)c4cccnc4)c3)nc2c1,inactive
21,COc1ccc(CCn2c(N3CCN(C)CC3)nc3c2c(=O)[nH]c(=O)n3C)cc1,inactive
22,CCOC(=O)N1CCN(C(=O)c2ccc(N(Cc3ccc(C)cc3)S(C)(=O)=O)cc2)CC1,inactive
23,O=C(CSc1nnc(Cc2ccccc2)o1)NC1CCCCC1,inactive
24,Cc1cccc2cc3c(N)c(C(=O)N4CCOCC4)sc3nc12,inactive

row,SMILES,outcome
1,CC(C)COc1ccc(-c2nnc(-c3ccco3)o2)cc1,inactive
2,O=C(CN1CCN(C(=O)c2ccco2)CC1)Nc1c2c(nc3c1CCC3)CCCC2,inactive
3,CCOc1ccc(-c2nnc(-c3cccs3)o2)cc1,inactive
4,Cn1cccc1C(=O)OCc1csc(-c2ccccc2)n1,inactive
5,Clc1ccc(NC2=NCCCCC2)cc1,inactive
6,Cc1ccc(SCc2nc(-c3ccccn3)no2)cc1,inactive
7,COC(=O)c1noc(-c2ccc(C)cc2)n1,inactive
8,CCC(C)NC(=O)Nc1ccc2c(c1)N(C)C(=O)c1ccccc1S2 (centres undefined),inactive
9,O=C1CS/C(=C/C(=O)c2ccccc2)N1,inactive
10,COc1ccc(-c2cc3nc(C)cc(C)n3n2)cc1,inactive
11,Nc1ccc2nc(-c3ccccn3)[nH]c2c1,inactive
12,COc1ccc(S(=O)(=O)n2c(CCN3CCOCC3)nc3ccccc32)cc1,inactive
13,Cn1nnnc1Sc1ncnc2scc(-c3ccc(F)cc3)c12,inactive
14,CCC(O)c1cc2c(cc1NC(=O)c1cccs1)OCCO2 (centres undefined),inactive
15,COc1oc(-c2ccc(Cl)cc2)nc1C(F)(F)F,inactive
16,COc1ccccc1Oc1ccc2c(c1)C(=O)N(c1cccc(O)c1)C2=O,inactive
17,COc1ccc(CCN2CCC(Nc3nc4ccccc4n3Cc3ccc(F)cc3)CC2)cc1,active
18,C/C(=C1\SC(N2CCOCC2)=NC1=O)c1ccc(C)cc1,inactive
19,CCCSc1nc(C)c(-c2csc(C(C#N)=C3CCCC3)n2)cc1C#N,inactive
20,CCOC(=O)N1CCN(C(=O)c2ccccc2-c2ccccc2)CC1,active
21,c1ccc(NC2=Nc3ccccc3CC2)cc1,inactive
22,N#Cc1c(/N=C/c2ccc(Br)s2)sc2c1CCC2,inactive
23,CN1CCN(/C=N/c2sc3c(c2C#N)CCCCC3)CC1,inactive
24,Cn1c(C(=O)N2CCN(Cc3ccccc3)CC2)cc2c(=O)n(C)c3ccccc3c21,inactive

row,SMILES,outcome
1,O=C1CC(c2c[nH]c3ccccc23)C(=O)N1 (centres undefined),inactive
2,Cc1ccc(-n2c(C)cc(/C=c3/sc4nc5ccccc5n4c3=O)c2C)cc1,inactive
3,COc1ccc(C(=O)Nc2cccc(C)c2)cc1,inactive
4,C=CCc1c(C)nc(SC)nc1Nc1ccc(C(C)=O)cc1,inactive
5,O=C(CSc1nnc(COc2ccc(F)cc2)o1)N1c2ccccc2CCc2ccccc21,inactive
6,COC(=O)N1[C@H](C)C=C[C@]1(Cc1ccccc1)C(=O)OC,inactive
7,Cc1ccc(-c2nnc(Nc3ccccc3)o2)cc1,active
8,COc1ccc(-c2nsc3c(N4CCCC4)ncnc23)cc1,active
9,CN(C)CC(=O)c1c[nH]c2ccccc12,inactive
10,CC(=O)c1ccc(NC(=O)C(C)Sc2nnnn2C)cc1 (centres undefined),inactive
11,COc1ccc(NC(=O)c2cc(=O)c3ccccc3o2)cn1,inactive
12,COc1ccccc1NC(=O)c1ccc(N)cc1,inactive
13,O=C(CN1C(=O)c2ccccc2S1(=O)=O)Nc1cccnc1,inactive
14,CC1CC(C)CN(C(=O)CSc2nnc(-c3ccc(Cl)cc3)o2)C1 (centres undefined),inactive
15,CCCC(=O)Nc1c(-c2cccs2)c(=O)c2ccccc2n1CC,inactive
16,Nc1cccc2cnccc12,inactive
17,Cc1c(NC(=O)c2cnn3c2NC(c2ccc(Br)cc2)CC3C(F)(F)F)c(=O)n(-c2ccccc2)n1C (centres undefined),inactive
18,CCc1cccc(CC)c1NC(=O)CN1CC(C)SC1=NC1CCCCC1 (centres undefined),inactive
19,CCOc1ccccc1OCC(=O)OCC(=O)Nc1ncc(Cl)cc1Cl,inactive
20,COc1cccc(NS(=O)(=O)c2ccc3[nH]cc(C(=O)NC4CC4)c(=O)c3c2)c1,inactive
21,COCC(C)n1c(C)cc(C(=O)CSc2ccc(NC(C)=O)cc2)c1C (centres undefined),inactive
22,FC(F)Sc1ccc(N=C2NN=C(c3ccc4c(c3)OCCO4)CS2)cc1,inactive
23,CCC(CC)C(=O)NCCc1cc2c(C)ccc(C)c2[nH]c1=O,inactive
